Test results: PubChem BioAssay (NCI)
About 83,000 compounds went through this panel and 20% of them were active in at least one assay; those are over-represented in the sample as a whole.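 Assay: single dose, 48 h. Readout: percent growth (0 = no net growth; negative = cell death). Active: <10.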 Unmarked numbers belong to inactive results. The source made the active and inactive calls.

System: HL-60(TB) leukemia
Assay: NCI-60 one-dose screen, 48 h (100 = growth as untreated, 0 = no growth, -100 = all killed)
Details: 10 µM unless noted

`O=C(c1ccncc1)N1N=C(c2ccc(Cl)cc2)C[C@H]1c1cn(-c2ccccc2)nc1-c1ccccc1` was tested, and the growth was 107%.
`Cc1nccc2c3ccc(OCc4cn(-c5ccc(Cl)cc5)nn4)cc3n(CCCc3ccccc3)c12` was tested, and the growth was -64.9% (active).
For `O=c1c2cc(F)ccc2sc2c(NCCN3CCOCC3)nc3ccccc3c12`, the growth was 65.3%.
Work on `COc1ccc(-c2cc(NC(=O)Nc3ccc4ncsc4c3)no2)cc1` yielded a growth of 90.8%.
In the case of `C[C@@H](Oc1cc(-c2cnn(C3CC4(CNC4)C3)c2)cnc1N)c1c(Cl)ccc(F)c1Cl`, the growth is reported as -1.19% (active).
`S=C1NC2(c3ccccc3)CCC(=S)N2c2ccccc21` (stereo not given) showed a growth of 104%.
For `CC(C)(C)c1ccc(C(=O)Nc2sc3c(c2C(N)=O)CCC(=O)C3)cc1`, the growth was 3% (active).
Work on `C(=C1c2ccccc2-c2ccccc21)c1ccccn1` yielded a growth of 52.3%.
In the case of `CCOC(=O)c1sc(-c2ccc(OS(=O)(=O)C[C@]34CCC(CC3=O)C4(C)C)c(C=O)c2)nc1C`, the growth is reported as -5% (active).
In the case of `CC(O)CN(CCO)CCN(CCO)CC(C)O` (stereo not given), the growth is reported as 102%.
`C=C(C)[C@@H]1CC[C@]2(COC(=O)c3ccccc3C(=O)O)CC[C@]3(C)[C@H](CC[C@@H]4[C@@]5(C)CC[C@H](OC(=O)c6ccccc6C(=O)O)C(C)(C)[C@@H]5CC[C@]43C)[C@@H]12` was tested, and the growth was 37.8% [100 µM].
`CC1(C)C(N(O)C(=O)Nc2ccc(Cl)cc2)N(c2ccc(Cl)cc2)C(=O)N1CC(=O)N/N=C/C=C/c1ccc([N+](=O)[O-])o1` (stereo not given) was tested, and the growth was -36% (active).
Work on `CN1CCN(C(=S)S)CC1` yielded a growth of 111%.
For `CN1/C(=C\C(I)C(I)C2=[N+](C)c3ccccc3C2(C)C)C(C)(C)c2ccccc21` (stereo not given), the growth was -20.1% (active).
With `BrC1=C(Br)C(Br)(Br)C(Br)=C1Br` the growth was 27.4%.
With `Cc1nn(-c2ccccc2)c2nc3c(c(-c4ccc(Cl)cc4)c12)CNC1(CCSCC1)N3` the growth was 72.9%.
For `O=C(Oc1ccc(CO[N+](=O)[O-])cc1)c1ccccc1`, the growth was -45.9% (active).
In the case of `COc1ccc(C2CC(c3cccs3)=NN2c2ccc(S(N)(=O)=O)cc2)cc1` (stereo not given), the growth is reported as 73.7%.
`CCOC(=O)c1coc(C(=O)OCC)c1C(=O)OCC` gave a growth of 105%.
With `COc1ccc(-c2cc(-c3ccccc3)nc(SCCCCCCC(=O)NO)n2)cc1` the growth was 8.06% (active).
Work on `Cn1cnc2c(F)c(Nc3ccc(Br)cc3Cl)c(C(=O)NOCCO)cc21` yielded a growth of 24.5%.
Work on `O=[N+]([O-])c1cc2c(cc1Br)-c1ccccc1C2` yielded a growth of 104%.
Work on `O=c1[nH][nH]c(=O)c2cc([N+](=O)[O-])ccc12` yielded a growth of 96.2%.
With `CC12O[C@H](C[C@@H](OC(=O)c3ccccc3)[C@H]1O)n1c3ccccc3c3c4c(c5c6ccccc6n2c5c31)C(=O)NC4=O` the growth was 96.9%.
For `COC(=O)[C@H]1Cc2c([nH]c3ccccc23)[C@H](c2ccc3c(c2)OCO3)N1`, the growth was 98.6%.
With `Cc1c(Cl)cccc1NC(=O)c1sc2nc3c(cc2c1N)CCCCCC3` the growth was -15.9% (active).
Work on `COc1cc(/C=C(/C)C[N+](=O)[O-])ccc1O` yielded a growth of 71.5%.
`CC(=O)c1ccc(Cc2ccc(C(C)=O)s2)s1` was tested, and the growth was 86.5%.
`Cc1cc2c(cc1C)N(C(=O)CCl)CCN2C(=O)CCl` was tested, and the growth was -41.3% (active).
Compound `Cc1c(C)c2c(c(C)c1NC(=O)CCCCCCC(=O)O)CCC(C)(CCCC(C)CCCC(C)CCCC(C)C)O2` (stereo not given) has a growth of 75.1%.
`COc1ccc(NC(=O)c2ccc(Nc3ncnc4[nH]c(C)c(C)c34)cc2)cc1` was tested, and the growth was 89.1%.
For `COc1ccc(-c2nc3sccn3c2/C=C/C(=O)c2cc(OC)c(OC)c(OC)c2)cc1OC`, the growth was 6.14% (active).
Work on `CCCn1nc(C(=O)N(C)Cc2ccccc2)c2c1CCC(N1CCc3ccccc31)C2` (stereo not given) yielded a growth of 98%.
In the case of `O=C(Nc1ccc(C(=O)/C=C/c2ccc(N3CCOCC3)cc2)cc1)Nc1ccc([N+](=O)[O-])cc1`, the growth is reported as 70.6%.
With `CCN(CCCCCCCCCCN1CC(=O)N(CCCCCCCCCCN(CC)Cc2ccccc2OC)CC1=O)Cc1ccccc1OC` the growth was -67.9% (active).
For `COc1ccc(/C=C/C(=O)c2ccc(O)c(CN3CCN(c4cc5c(cc4F)c(=O)c(C(=O)O)cn5C4CC4)CC3)c2)cc1`, the growth was 0.375% (active).
With `CC1(O)CCCCC1O` (stereo not given) the growth was 107%.
In the case of `CC/C=C1/C(=O)C=C[C@@H]1C/C=C\CCCC(=O)OC`, the growth is reported as 5.31% (active).
`COc1ccc(C(=O)/C=C/c2sc(Cl)nc2Cl)cc1` was tested, and the growth was 32.3%.
`O=[N+]([O-])c1ccc(N2CCN=N2)cc1` was tested, and the growth was 84.4%.
With `Cn1c(O)c(N=NC(=O)c2cc(-c3ccccc3)on2)c2ccccc21` the growth was 80.8%.
For `CN(C)c1ccc(C2CC(c3ccccc3)=NN2/C=C2\SC(=O)NC2=O)cc1` (stereo not given), the growth was 84.7%.
Compound `COc1ccc(C(=O)C/C(=C\c2ccc(Cl)cc2)C(=O)NCc2ccccc2)cc1` has a growth of 73.8%.
For `C=C(C)[C@@H]1CC[C@]2(C)[C@H](CC[C@@H]3[C@H]4[C@H]5OC[C@@]4(CCC5(C)C)CC[C@]32C)[C@@]1(C)CCCN`, the growth was -4.66% (active).
Compound `Nc1ccc(C(=O)/C=C/c2ccccc2)cc1` has a growth of 27.4%.
`CCN(CC)CCOc1ccc(/C(=C(\C)c2ccc(F)c(OC)c2)c2ccc(Cl)cc2)cc1` was tested, and the growth was -27.9% (active).
With `COc1cc(C=O)ccc1OC1OC(COC(C)=O)C(OC(C)=O)C(OC(C)=O)C1OC(C)=O` (stereo not given) the growth was 106%.
`CCOC(=O)CCCC(=O)OCC` was tested, and the growth was 102%.
For `CCCC(C)c1ccc(OCCCCCCN2CCNCC2)cc1` (stereo not given), the growth was -44.9% (active).
`COc1ccc(C(=O)c2cc(OC)c(OC)c(OC)c2)cc1/C=C/C(=O)c1ccc(F)cc1` gave a growth of 93.2%.
`COc1ccc(NC(=O)[C@@H]2C[C@H]2c2ccccc2)c(C(N)=O)c1` showed a growth of 93.9%.
`CCOC(=O)C(c1ccccc1)N1C(=O)c2ccccc2C1=O` (stereo not given) gave a growth of 115%.
`N#C/C(=C\c1ccc(-c2ccc(Cl)cc2)o1)c1nc(-c2ccco2)cs1` showed a growth of 92.3%.
For `Cc1nc2nc(SCC(=O)O)[nH]c2c(=O)[nH]1`, the growth was 94.7%.
`Oc1ccccc1/C=N/Nc1ccc2ccccc2n1` was tested, and the growth was -8.13% (active).
For `CC(=Nc1ccccc1)C1=C(O)C(Cc2ccc(F)cc2)NC1=O` (stereo not given), the growth was -12.3% (active).
`CCC(c1ccccc1)C(CC)c1ccc(O)c(O)c1` (stereo not given) gave a growth of 68%.
For `NC(=O)NC1(C(=O)O)CCCC1`, the growth was 97.1%.
`CC[C@H](Nc1ncnc2nc[nH]c12)c1nc2cccc(F)c2c(=O)n1-c1ccccc1` showed a growth of 66.8%.
For `CCCCCCNC(=O)Nc1ccc2cc3ccc(NC(=O)NCCCCCC)cc3nc2c1`, the growth was -49% (active).
For `CCCCn1c(NC(C)=O)c(S(=O)(=O)c2ccccc2)c2nc3ccccc3nc21`, the growth was 88.5%.
For `CCN(CC)CC(O)CNc1c2ccc(Cl)cc2nc2ccc(OC)cc12` (stereo not given), the growth was -0.864% (active).
Work on `Oc1cccc(CNC2CCCCC2)c1` yielded a growth of 107%.
Compound `COc1cc(NCC(=O)Nc2cc(Nc3cccc(C(F)(F)F)c3)ncn2)c(Cl)c(OC)c1Cl` has a growth of 79.2%.
With `COc1ccc2c(c1)sc1nc(-c3ccccc3)c(-c3cccnc3)n12` the growth was 105%.
`N=S(c1ccccc1[N+](=O)[O-])c1ccccc1[N+](=O)[O-]` gave a growth of 10.1%.
Compound `O=[N+]([O-])c1ccc(O)cc1Br` has a growth of 99.9%.
Work on `O=C(/C=C/c1ccc([N+](=O)[O-])cc1)c1ccccc1` yielded a growth of 35.1%.
`O=C1/C=C/[C@@H](O)[C@@H]2C[C@@H](O)C[C@H]2/C=C/CCC[C@H](CCc2ccc3ncccc3c2)O1` was tested, and the growth was -52.3% (active).
Work on `CC1=C(NCCN2CCCC2)C(=O)c2c(OCc3ccc(F)c(Cl)c3)cccc2C1=O` yielded a growth of 98.1%.
Work on `O=C(Nc1cccc2c1C(=O)c1cccc(Nc3cccc4c3C(=O)c3cccc(NC(=O)c5ccccc5)c3C4=O)c1C2=O)c1ccccc1` yielded a growth of 118%.
`CN1CCN(Cc2ccc(NC(=O)c3cncc(C#Cc4cnc(N)c5cccnc45)c3)cc2C(F)(F)F)CC1` was tested, and the growth was -13.9% (active).
In the case of `O=C(O)c1cn(C2CC2)c2cc(N3CCN(C(=O)Nc4nc(-c5ccc(Br)cc5)cs4)CC3)c(F)cc2c1=O`, the growth is reported as -2.62% (active).
In the case of `CCN(CC)CCC(CNc1ccnc2cc(Cl)ccc12)c1ccc(O)cc1` (stereo not given), the growth is reported as -1.95% (active).
Work on `O=C1C=C(O)C(=O)C(CC2=C(O)C(=O)C=C(O)C2=O)=C1O` yielded a growth of 102%.
Compound `CCN(CC)/C([O-])=c1\cccc\c1=C1\N=C(c2ccccc2)N=C1[n+]1ccc(-c2ccccc2)cc1` has a growth of 92.2%.
In the case of `C=C1C(=O)O[C@H]2[C@H]1CC/C(COC(=O)C(=O)c1c[nH]c3ccc(OC)cc13)=C\CC[C@@]1(C)O[C@@H]21`, the growth is reported as -53.2% (active).
With `COc1ccc(Oc2c(I)cc(CC(NC(C)=O)C(=O)O)cc2I)cc1` (stereo not given) the growth was 86.3%.
`c1ccc2c(c1)CN(CCCN1CCOCC1)C2` gave a growth of 105%.
`CC1COCC(C)N1C1=C(Cl)C(=O)c2ccccc2C1=O` (stereo not given) was tested, and the growth was -19.5% (active).
For `Fc1ccc(-c2nc(Nc3ccc(-c4nc5ccccc5[nH]4)cc3)nc(N3CCOCC3)n2)cc1`, the growth was -81.4% (active).
Work on `COc1ccc(/C=C2/SC(=O)N(CC(=O)N3CCN(c4cc5c(cc4F)c(=O)c(C(=O)O)cn5C4CC4)CC3)C2=O)cc1` yielded a growth of 105%.
Work on `CCN(C(=O)CCl)C(C)(C)C(SSSC(c1ccc(Cl)cc1)C(C)(C)N(CC)C(=O)CCl)c1ccc(Cl)cc1` (stereo not given) yielded a growth of 42.1%.
For `O=C(Nc1ccc(OCc2nnc(-c3ccc(Cl)cc3)o2)c(F)c1)Nc1ccc(Cl)c(C(F)(F)F)c1`, the growth was -18.5% (active).
`COC(=O)Nc1ccc(NC(=O)OC)cc1` showed a growth of 95.9%.
